Values without a mark were called inactive. Inconclusive results are not listed. Where a call stands in place of a potency, no number is given. The source made the active and inactive calls. The call rests on the fitted dose curve; in most records, active means well fitted curve in the direction sought with a large enough effect; inconclusive means small, poorly fitted or top-dose-only effect, or another doubt; inactive means no such curve, though single readings can be large; an effect the other way counts as inactive or inconclusive.
How the values were obtained:
[1] = target: Glutathione peroxidase 1 (Homo sapiens) (UniProt P07203); test: Primary qHTS Assay for Inhibitors of Recombinant Selenoprotein Glutathione Peroxidase 1 (GPX1) (AID 1845191); further: nearly all actives have a fitted effect of over 65% in size
Chain of Glutathione peroxidase 1 (Homo sapiens) (P07203 whole entry, looked up): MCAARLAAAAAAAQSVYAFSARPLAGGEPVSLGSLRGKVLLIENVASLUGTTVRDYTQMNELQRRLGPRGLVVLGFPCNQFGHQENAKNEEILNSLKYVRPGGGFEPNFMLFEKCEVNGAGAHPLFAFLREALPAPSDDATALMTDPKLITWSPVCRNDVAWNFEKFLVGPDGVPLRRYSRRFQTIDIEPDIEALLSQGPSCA
In short: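 NADPH consumption tracked by fluorescence at 340/450 nm between t=0 and t=15 min, room temperature. Final mix: 10 nM GPX1, 100 nM glutathione reductase, 1 mM GSH, 0.5 mM NADPH, 0.5 mM cumene hydroperoxide, 0.01% BSA; 30 min compound–enzyme preincubation.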

[2] = target: Phospholipid hydroperoxide glutathione peroxidase GPX4 (Homo sapiens) (UniProt P36969); test: Primary qHTS Assay for Inhibitors of Recombinant Selenoprotein Glutathione Peroxidase 4 (GPX4) (AID 1845192); further: nearly all actives have a fitted effect of over 65% in size; on activity change, negative = inhibition: series mostly up to about 50 µM
Chain of Phospholipid hydroperoxide glutathione peroxidase GPX4 (Homo sapiens) (P36969 whole entry, looked up): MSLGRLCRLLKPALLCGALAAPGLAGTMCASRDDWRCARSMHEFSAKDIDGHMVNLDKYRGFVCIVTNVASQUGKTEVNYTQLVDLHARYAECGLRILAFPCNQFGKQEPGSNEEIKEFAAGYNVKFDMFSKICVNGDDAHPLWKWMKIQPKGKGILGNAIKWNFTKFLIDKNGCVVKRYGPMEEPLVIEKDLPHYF
In short: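 NADPH consumption followed by fluorescence at 340/450 nm, t=0 and after 15 min at room temperature. Reaction started with cumene hydroperoxide (0.5 mM final) after 30 min compound–GPX4 preincubation; final 200 nM GPX4, 100 nM GR, 1 mM GSH, 0.5 mM NADPH.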

[3] = target: Luciferin 4-monooxygenase (Photinus pyralis) (UniProt P08659); test: Primary firefly luciferase (FLuc) qHTS assay for identification of artifact compounds. (AID 1845220); further: nearly all actives have a fitted effect of over 60% in size; further: potency means the concentration at half of the fitted maximal effect; on activity change, negative = inhibition: series mostly up to about 54 µM
In short: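 Compounds sat 15 min at room temperature with 10 uM luciferin and 10 uM ATP (pH 7.6 Tris acetate). Firefly luciferase (10 nM final) was then added, and luminescence was read 5 min later. Data normalized to no-enzyme and DMSO controls were Hill-fitted.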

[4] = Primary fluorescence-based thiol-reactive (MSTI) qHTS assay for identification of artifact compounds. (AID 1845221); further: nearly all actives have a fitted effect of over 65% in size; further: potency means the concentration at half of the fitted maximal effect;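 on activity change, negative = thiol reactive: series mostly up to about 54 µM; thiol-reactive compounds lower the probe fluorescence signal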
In short: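 A multi-concentration qHTS design tested compounds against 4 uM MSTI, pH 7.4 phosphate-buffered saline. Plates were protected from light for 1 h at room temperature before imaging fluorescence.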

[5] = tested on: Nanoluciferase (engineered Oplophorus gracilirostris luciferase); test: Primary Nanoluciferase (NLuc) qHTS assay for identification of artifact compounds. (AID 1845222); further: series mostly up to about 54 µM
In short: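 Luminescence from secreted NLuc (filtered, 1:55-diluted S16 cell medium) read 5 min after Nano-Glo substrate; compounds preincubated 15 min, RT. Hill fits of inhibition normalized to DMSO and no-enzyme.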

[6] = Primary redox qHTS assay for identification of artifact compounds. (AID 1845223)
In short: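 Redox-cycling detection via DTT (250 uM final) oxidation coupled to Amplex Red (25 uM)/HRP (250 mU/mL) in HBSS. 15 min preincubation plus 30 min after DTT, room temperature. Ex/Em 525/598 nm; 4-parameter Hill fit against DMSO and 10 uM DA3003.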

## NC(=O)C1=CC2C3C=CC2C(OC3=O)O1 (centres undefined)
[1]
  Potency: inactive
[2]
  Potency: inactive
[3]
  Potency: inactive
[4]
  Potency: 15800 nM (active)
[5]
  Potency: inactive
[6]
  Potency: inactive

## CN(c1ccc(NC(=O)Nc2ccccc2)cc1)S(=O)(=O)c1cnn(-c2ccc(F)cc2)c1
[1]
  Potency: inactive
[2]
  Potency: inactive
[3]
  Potency: inactive
[4]
  Potency: inactive
[5]
  Potency: inactive
[6]
  Potency: inactive

## C=C1CC[C@@H]2[C@](C)(CO)[C@H](O)CC[C@@]2(C)[C@@H]1C/C=C1/C(=O)OCC1OC(=O)/C(=C/CO)C(O)C[C@@H]1C(=C)CC[C@@H]2[C@](C)(CO)[C@H](O)CC[C@]21C (some centres undefined)
[1]
  Potency: inactive
[2]
  Potency: inactive
[3]
  Potency: inactive
[4]
  Potency: inactive
[5]
  Potency: inactive
[6]
  Potency: inactive

## COC(=O)/C=C/C=C/C(=O)OC1C=C2COC(=O)C2(O)C2(C)CCCC(C)(C)C12 (centres undefined)
[1]
  Potency: inactive
[2]
  Potency: inactive
[3]
  Potency: inactive
[4]
  Potency: inactive
[5]
  Potency: inactive
[6]
  Potency: inactive

## CC(C)(O)C1Cc2c(ccc(C(=O)CCc3ccccc3)c2O)O1 (centres undefined)
[1]
  Potency: inactive
[2]
  Potency: inactive
[3]
  Potency: 294 nM (active)
[4]
  Potency: inactive
[5]
  Potency: inactive
[6]
  Potency: inactive

## CCC(C)(OC(C)=O)C(=O)O[C@H]1[C@H](OC(C)=O)[C@]2(CO)[C@H](O)[C@H](O)[C@]3(C)C(=CCC4[C@@]5(C)CC[C@H](O[C@@H]6O[C@H](C(=O)O)[C@@H](O)[C@H](O[C@@H]7OC[C@H](O)[C@H](O[C@@H]8OC[C@H](O)[C@H](O)[C@H]8O)[C@H]7O)[C@H]6O[C@@H]6O[C@H](CO)[C@@H](O)[C@H](O)[C@H]6O)C(C)(C)C5CC[C@]43C)[C@@H]2CC1(C)C (some centres undefined)
[1]
  activity, negative = inhibition: -12.6% [at 9.52 µM]
[2]
  activity change, negative = inhibition: -15.3% [at 9.73 µM]
[3]
  activity change, negative = inhibition: -11% [at 11.6 µM]
[4]
  activity change, negative = thiol reactive: 202% [at 11.5 µM]
[5]
  activity, negative = inhibition: -1.71% [at 11.6 µM]
[6]
  redox activity (% of DA3003): 22% [at 11.5 µM]

## C/C=C(/C=C(C)/C=C/C=C/C=C(\C)C(=O)C12OC1C(O)(CCO)NC2=O)C(=O)OC (centres undefined)
[1]
  Potency: inactive
[2]
  Potency: inactive
[3]
  Potency: inactive
[4]
  Potency: inactive
[5]
  Potency: inactive
[6]
  Potency: inactive

## C=CC(C)(O)CC/C=C(\C)C(=O)OC1C(O)C(CO)OC(OC(=O)C23CCC(C)(C)CC2C2=CCC4C5(C)CCC(OC6OC(COC7OCC(OC(C)=O)C(O)C7OC7OC(COC(C)=O)C(O)C(O)C7OC(C)=O)C(O)C(O)C6OC6OCC(O)C(O)C6O)C(C)(C)C5CCC4(C)C2(C)C(O)C3O)C1OC1OCC(OC2OCC(O)C(OC3OCC(O)C(O)C3O)C2O)C(O)C1O (centres undefined)
[1]
  activity, negative = inhibition: -15.5% [at 9.52 µM]
[2]
  outcome: inactive [at 9.73 µM]
[3]
  outcome: inactive [at 6.45 µM]
[4]
  activity change, negative = thiol reactive: 140% [at 6.41 µM]
[5]
  activity, negative = inhibition: 0% [at 6.45 µM]
[6]
  redox activity (% of DA3003): 4.4% [at 6.41 µM]

## CC(=O)NC[C@H]1CN(c2ccc(N3CCSCC3)c(F)c2)C(=O)O1
[1]
  Potency: inactive
[2]
  Potency: inactive
[3]
  Potency: inactive
[4]
  Potency: inactive
[5]
  Potency: inactive
[6]
  Potency: inactive

## Fc1ccc(CN2CCC(Nc3ccc(C(F)(F)F)nn3)CC2)cc1F
[1]
  Potency: inactive
[2]
  Potency: inactive
[3]
  Potency: inactive
[4]
  Potency: inactive
[5]
  Potency: inactive
[6]
  Potency: inactive

## CN(C)CCN(Cc1ccc(-c2ccc(CNCCc3ccccc3)cc2)cc1)C(=O)CCC1CCCC1
[1]
  Potency: inactive
[2]
  Potency: inactive
[3]
  Potency: inactive
[4]
  Potency: inactive
[5]
  Potency: inactive
[6]
  Potency: inactive

## O=C(NCCN1CCOCC1)c1cc2c(Oc3ccc(NC(=O)C4(C(=O)Nc5ccc(F)cc5)CC4)cc3)ccnc2[nH]1
[1]
  Potency: inactive
[2]
  Potency: inactive
[3]
  Potency: inactive
[4]
  Potency: inactive
[5]
  Potency: inactive
[6]
  Potency: inactive

## COC1=CC(=O)C=C(C)C12Oc1c(Cl)c(OC)cc(OC)c1C2=O (centres undefined)
[1]
  Potency: inactive
[2]
  Potency: inactive
[3]
  Potency: inactive
[4]
  Potency: inactive
[5]
  Potency: inactive
[6]
  Potency: inactive

## C=C(C)C1CCC2(C(=O)O)CCC3(C)C(CCC4C5(C)C(C=O)C(O)C(C)(C)C5CCC43C)C12 (centres undefined)
[1]
  Potency: inactive
[2]
  Potency: inactive
[3]
  Potency: inactive
[4]
  Potency: inactive
[5]
  Potency: inactive
[6]
  Potency: inactive

## C=CC(=O)Nc1cccc(Nc2nc(Nc3ccc(NC4CN(CCF)C4)cc3OC)ncc2C(F)(F)F)c1
[1]
  Potency: inactive
[2]
  Potency: inactive
[3]
  Potency: inactive
[4]
  Potency: 2380 nM (active)
[5]
  Potency: inactive
[6]
  Potency: inactive

## CC(C)C[C@@H]1NC(=O)[C@@H](Cc2ccccc2)NC(=O)C(CCCCCC(=O)C2CO2)NC(=O)[C@@H]2CCCCN2C1=O (some centres undefined)
[1]
  Potency: inactive
[2]
  Potency: inactive
[3]
  Potency: inactive
[4]
  Potency: inactive
[5]
  Potency: inactive
[6]
  Potency: inactive

## Cc1nc(C#Cc2ccnc(Cl)c2)c(C)n1-c1ccc(OC(F)(F)F)cc1
[1]
  Potency: inactive
[2]
  Potency: inactive
[3]
  Potency: inactive
[4]
  Potency: inactive
[5]
  Potency: inactive
[6]
  Potency: inactive

## O=C(NCCCCCCCCNC(=O)C(Cl)Cl)C(Cl)Cl
[1]
  Potency: inactive
[2]
  Potency: inactive
[3]
  Potency: inactive
[4]
  Potency: inactive
[5]
  Potency: inactive
[6]
  Potency: inactive

## COc1ccc(CN2CCN(C(=O)CCNC(=O)c3ccc(C(C)(C)C)cc3)CC2)cc1
[1]
  Potency: inactive
[2]
  Potency: inactive
[3]
  Potency: inactive
[4]
  Potency: inactive
[5]
  Potency: inactive
[6]
  Potency: inactive

## COc1ccc([C@H]2Cc3cccc(O)c3C(=O)O2)cc1OC
[1]
  Potency: inactive
[2]
  Potency: inactive
[3]
  Potency: inactive
[4]
  Potency: inactive
[5]
  Potency: inactive
[6]
  Potency: inactive

## CC(C)C(C)C(O)C1CC23CC(=O)C4(O)C(=C2CCC3C1C)C=CC1(O)CC(O)CCC14C (centres undefined)
[1]
  Potency: inactive
[2]
  Potency: inactive
[3]
  Potency: inactive
[4]
  Potency: inactive
[5]
  Potency: inactive
[6]
  Potency: inactive

## NC(=O)c1nc(Nc2ccccc2)sc1NC(=O)C1CCCCC1
[1]
  Potency: inactive
[2]
  Potency: inactive
[3]
  Potency: inactive
[4]
  Potency: 1680 nM (active)
[5]
  Potency: inactive
[6]
  Potency: inactive

## C=C1C(=O)O[C@H]2C[C@@H](C)[C@@H]3CCC(=O)[C@@]3(C)C[C@H]12
[1]
  Potency: inactive
[2]
  Potency: inactive
[3]
  Potency: inactive
[4]
  Potency: inactive
[5]
  Potency: inactive
[6]
  Potency: inactive

## C=C1C(=O)O[C@@H]2/C=C(\C)CC/C=C(\C)CC[C@@H]12
[1]
  Potency: inactive
[2]
  Potency: inactive
[3]
  Potency: inactive
[4]
  Potency: inactive
[5]
  Potency: inactive
[6]
  Potency: inactive
